Data taken from PubChem BioAssay (Tox21).
Inconclusive results are not listed. Active and inactive are the calls of the source. Unless noted, the call rests on the fitted dose curve; in most records, active means well fitted curve in the direction sought with a large enough effect in the repeat runs; inconclusive means weak or mixed curves; inactive means no such curve, though single readings can be large; an effect the other way counts as inactive or inconclusive.

Assays:
[1] = qHTS assay to identify small molecule agonists of the sonic hedgehog signaling (Shh) pathway (AID 1259368; calls by dose curve;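 further: NIH/3T3-derived 3T3Gli1-Luc cells carrying a stable Gli1-driven firefly luciferase reporter; series mostly up to about 92 µM; nearly all actives have a fitted effect of over 15% in size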)
Outline: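 Luminescent signal was taken as a measure of Gli1-controlled luciferase expression in stably transfected NIH/3T3-derived cells that had been treated for 24 hr with compounds delivered in DMSO.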

[2] = qHTS assay to identify small molecule antagonists of the sonic hedgehog signaling (Shh) pathway (AID 1259369; calls by dose curve; further: nearly all actives have a fitted effect of over 45% in size; further: potency means the concentration at half of the fitted maximal effect)
Outline: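 Screening used 3T3Gli1-Luc cells at 2,000 per well, compounds delivered in DMSO, and conditioned medium as agonist stimulus; plates incubated 24hr at 37 C and 5% CO2 before a 30min luciferase step.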

[3] = molecular target: Estrogen receptor beta (Homo sapiens) (UniProt Q92731); assay: qHTS assay to identify small molecule agonists of the estrogen receptor beta (ER-beta) signaling pathway (AID 1259377; active means well fitted activation curve with a large enough effect in the signal ratio in the repeat runs, not every such curve was filed as active; the % refers to the signal ratio)
Estrogen receptor beta (Homo sapiens), sequence (Q92731 whole entry, looked up): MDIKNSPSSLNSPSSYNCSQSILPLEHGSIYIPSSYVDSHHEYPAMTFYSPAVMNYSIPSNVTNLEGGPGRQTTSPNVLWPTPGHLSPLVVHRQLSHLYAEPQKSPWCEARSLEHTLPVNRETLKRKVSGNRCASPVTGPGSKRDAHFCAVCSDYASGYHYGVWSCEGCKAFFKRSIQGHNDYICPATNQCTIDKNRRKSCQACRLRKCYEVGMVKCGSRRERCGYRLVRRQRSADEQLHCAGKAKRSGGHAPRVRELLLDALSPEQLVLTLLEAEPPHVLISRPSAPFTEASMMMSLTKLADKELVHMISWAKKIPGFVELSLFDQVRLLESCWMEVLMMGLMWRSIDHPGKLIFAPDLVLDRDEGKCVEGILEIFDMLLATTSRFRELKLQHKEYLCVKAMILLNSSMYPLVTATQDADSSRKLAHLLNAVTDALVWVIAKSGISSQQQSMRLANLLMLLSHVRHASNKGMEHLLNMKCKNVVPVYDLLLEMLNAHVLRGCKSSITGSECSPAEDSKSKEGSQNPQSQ
Outline: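 Screening used GripTite ER-beta-UAS-bla cells held in 2% charcoal-stripped FBS medium. After overnight (16 hr) compound incubation at 37C, beta-lactamase activity was detected with a FRET substrate by fluorescence.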

[4] = molecular target: Estrogen receptor beta (Homo sapiens) (UniProt Q92731); assay: qHTS assay to identify small molecule antagonists of the estrogen receptor beta (ER-beta) signaling pathway (AID 1259378; active means well fitted inhibition curve with a large enough effect in the signal ratio in the repeat runs, not every such curve was filed as active; the % refers to the signal ratio)
Outline: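 ER-beta-UAS-bla HEK293T (GripTite) cells in 2% charcoal-stripped FBS medium were preincubated 6 hr at 37C, dosed with compound, then stimulated with 1 nM E2 (final) for 16 hr; beta-lactamase reporter read by B/G FRET fluorescence after 2 hr substrate loading.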

[5] = qHTS assay to identify small molecule agonists of the androgen receptor (AR) signaling pathway in the presence of an antagonist - cell viability counter screen (AID 1259379);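 further: MDA-kb2 human breast cancer cells carrying an MMTV luciferase reporter; series mostly up to about 92 µM; nearly all actives have a fitted effect of over 25% in size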
Outline: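 In MDA-kb2 cells (human breast carcinoma, MMTV-luciferase), compounds at 15 concentrations plus 3.0uM nilutamide; 16 hr, 37C, 0% CO2; CellTiter-Fluor fluorescence read for viability.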

[6] = qHTS assay to identify small molecule antagonists of the estrogen receptor beta (ER-beta) signaling pathway - cell viability counter screen (AID 1259382); further: series mostly up to about 92 µM; nearly all actives have a fitted effect of over 55% in size
Outline: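 Tox21 10K library tested in qHTS format on ER-beta-bla HEK293T cells stimulated with 1nM E2; 16 hr treatment at 37C. Same-well CellTiter-Glo luminescence served as the cell viability measure.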

[7] = qHTS assay to identify small molecule agonists or antagonists of the thyroid stimulating hormone receptor (TSHR) signaling pathway - wild type cell line counter screen (AID 1259384; calls by dose curve)
Outline: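 Wild-type HEK293 cells were plated 18 h at 37 C/5% CO2, pin-dosed with compound plus Ro20-1724 medium, held 30 min at room temperature, then given cAMP-d2 and anti-cAMP-cryptate; fluorescence was read after 1 h. Fifteen concentrations, triplicate.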

[8] = molecular target: Thyrotropin receptor (Homo sapiens) (UniProt P16473); assay: qHTS assay to identify small molecule antagonists of the thyroid stimulating hormone receptor (TSHR) signaling pathway (AID 1259385; calls by dose curve; further: nearly all actives have a fitted effect of over 20% in size)
Thyrotropin receptor (Homo sapiens), sequence (P16473 whole entry, looked up): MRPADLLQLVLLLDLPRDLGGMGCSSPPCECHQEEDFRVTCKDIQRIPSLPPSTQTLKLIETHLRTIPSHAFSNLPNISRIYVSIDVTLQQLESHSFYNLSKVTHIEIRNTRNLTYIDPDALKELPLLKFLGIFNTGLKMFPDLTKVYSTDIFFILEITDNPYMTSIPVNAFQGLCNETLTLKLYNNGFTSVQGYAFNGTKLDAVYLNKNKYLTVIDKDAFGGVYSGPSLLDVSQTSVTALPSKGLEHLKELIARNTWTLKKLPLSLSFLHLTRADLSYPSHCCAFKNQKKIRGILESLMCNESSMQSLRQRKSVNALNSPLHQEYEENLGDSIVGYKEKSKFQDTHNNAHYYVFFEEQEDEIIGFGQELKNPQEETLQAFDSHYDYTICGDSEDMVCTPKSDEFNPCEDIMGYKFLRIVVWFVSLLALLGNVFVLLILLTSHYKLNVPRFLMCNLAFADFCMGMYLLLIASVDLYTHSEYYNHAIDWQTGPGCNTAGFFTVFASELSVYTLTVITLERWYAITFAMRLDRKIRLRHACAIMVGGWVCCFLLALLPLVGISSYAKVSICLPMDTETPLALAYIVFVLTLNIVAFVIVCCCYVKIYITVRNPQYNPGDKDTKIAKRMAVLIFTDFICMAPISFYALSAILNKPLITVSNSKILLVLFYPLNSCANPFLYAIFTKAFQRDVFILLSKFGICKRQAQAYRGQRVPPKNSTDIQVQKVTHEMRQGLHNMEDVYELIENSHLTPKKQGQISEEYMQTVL
Outline: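 TSHR-HEK293 cells were plated and held 18 h at 37C/5% CO2, then given compound plus Ro20-1724 and stimulated with TSH at 1.5 ng/mL final. After 30 min at room temperature, cAMP was detected with cAMP-d2/anti-cAMP-cryptate (1 h) by fluorescence.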

[9] = qHTS assay to identify small molecule agonists of the estrogen receptor alpha (ER-alpha) signaling pathway in the presence of an antagonist - cell viability counter screen (AID 1259386);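 further: series mostly up to about 92 µM; cells exposed to compounds for 22 h at 37 °C before the viability read; nearly all actives have a fitted effect of over 30% in size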
Outline: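 Fluorescent CellTiter-Fluor viability signal from VM7Luc4E2 cells, with the reagent added during the final hour of a 22hr compound exposure at 37C in the presence of 10.0nM ICI-182,780.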

[10] = molecular target: Progesterone receptor (Homo sapiens) (UniProt P06401); assay: qHTS assay to identify small molecule agonists of the progesterone receptor (PR) signaling pathway (AID 1346784; calls by dose curve; further: nearly all actives have a fitted effect of over 30% in size)
Progesterone receptor (Homo sapiens), sequence (P06401 whole entry, looked up): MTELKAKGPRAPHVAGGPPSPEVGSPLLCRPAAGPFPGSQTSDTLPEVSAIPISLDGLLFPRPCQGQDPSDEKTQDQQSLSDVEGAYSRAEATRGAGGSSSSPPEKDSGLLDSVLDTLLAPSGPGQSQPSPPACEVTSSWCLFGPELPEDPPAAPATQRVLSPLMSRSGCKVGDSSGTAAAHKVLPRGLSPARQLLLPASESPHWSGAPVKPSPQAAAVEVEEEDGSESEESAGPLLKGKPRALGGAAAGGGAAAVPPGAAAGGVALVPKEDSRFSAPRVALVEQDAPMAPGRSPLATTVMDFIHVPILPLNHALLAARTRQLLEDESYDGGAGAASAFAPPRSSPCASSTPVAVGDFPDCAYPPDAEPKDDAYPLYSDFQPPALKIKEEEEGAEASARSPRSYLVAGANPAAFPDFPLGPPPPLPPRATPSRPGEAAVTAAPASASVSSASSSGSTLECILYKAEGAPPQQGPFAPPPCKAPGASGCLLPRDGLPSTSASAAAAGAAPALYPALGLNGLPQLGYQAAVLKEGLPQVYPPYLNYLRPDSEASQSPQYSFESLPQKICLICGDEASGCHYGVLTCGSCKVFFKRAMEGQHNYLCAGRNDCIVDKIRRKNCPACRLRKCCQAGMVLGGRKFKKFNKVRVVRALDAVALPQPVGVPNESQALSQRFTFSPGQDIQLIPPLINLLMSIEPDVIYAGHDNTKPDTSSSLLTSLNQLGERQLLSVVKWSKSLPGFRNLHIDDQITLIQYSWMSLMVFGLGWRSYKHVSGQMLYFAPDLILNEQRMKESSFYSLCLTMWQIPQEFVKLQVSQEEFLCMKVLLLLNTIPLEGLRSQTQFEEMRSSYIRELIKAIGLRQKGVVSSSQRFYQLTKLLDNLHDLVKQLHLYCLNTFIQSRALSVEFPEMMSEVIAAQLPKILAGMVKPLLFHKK
Outline: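 Seed PR-UAS-bla HEK 293T cells (2% charcoal-stripped FBS), incubate 6 hr at 37C; add compounds in DMSO, 16 hr at 37C; add LiveBLAzer B/G substrate, 2 hr RT; read fluorescence intensity.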

[11] = molecular target: Progesterone receptor (Homo sapiens) (UniProt P06401); assay: qHTS assay to identify small molecule antagonists of the progesterone receptor (PR) signaling pathway (AID 1346795; active means well fitted inhibition curve with a large enough effect in the signal ratio in the repeat runs, not every such curve was filed as active; the % refers to the signal ratio; further: potency means the concentration at half of the fitted maximal effect)
Outline: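 Screening used a GripTite HEK293T line with PR-responsive UAS-beta-lactamase. Cells were challenged with compound in the presence of 1 nM R5020 final for 16 hr at 37C; B/G FRET substrate, 2 hr room temperature, fluorescence.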

[12] = qHTS assay to identify small molecule antagonists of the progesterone receptor (PR) signaling pathway - cell viability counter screen (AID 1346798); further: series mostly up to about 92 µM; nearly all actives have a fitted effect of over 50% in size
Outline: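 Measures cytotoxicity in parallel with the PR antagonist reporter read: HEK293T PR-UAS-bla cells get compound and R5020 for 16 hr, and remaining viable cells are quantified by CellTiter-Glo luminescence.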

[13] = qHTS assay to identify small molecule agonists of the progesterone receptor (PR) signaling pathway - cell viability counter screen (AID 1346799; calls by dose curve; further: nearly all actives have a fitted effect of over 45% in size)
Outline: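 Using the same plates as the PR reporter screen, HEK293T PR-UAS-bla cells received compounds for 16 hr at 37C and were then lysed with CellTiter-Glo; luminescence was read 30 min later at room temperature.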

[14] = qHTS assay to identify small molecule antagonists of the TGF-beta/Smad signaling pathway - cell viability counter screen (AID 1346824); further: nearly all actives have a fitted effect of over 50% in size
Outline: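 SBE-bla HEK 293T cells were plated overnight at 37 C, then given compounds in DMSO plus TGF-beta1 (added as 0.25 ng/mL solution) for 5 hr. After the bla read, CellTiter-Glo was added to the same wells and luminescence read after 30 min at room temperature.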

[15] = qHTS assay to identify small molecule agonists of the TGF-beta/Smad signaling pathway - cell viability counter screen (AID 1346829); further: top concentration of the series differs between compounds; nearly all actives have a fitted effect of over 45% in size
Outline: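 Compound-treated SBE-bla HEK 293T cells (5 hr, 37 C) were assessed for viability with CellTiter-Glo in parallel with the reporter read.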

[16] = qHTS assay to identify small molecule agonists of the TGF-beta/Smad signaling pathway (AID 1346859; active means well fitted activation curve with a large enough effect in the signal ratio in the repeat runs, not every such curve was filed as active; the % refers to the signal ratio; further: series mostly up to about 77 µM)
Outline: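 Beta-lactamase reporter activity downstream of Smad binding elements was measured in stably transfected HEK 293T cells; compounds were incubated for 5 hr, substrate for 2 hr at room temperature.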

[17] = molecular target: Thyrotropin-releasing hormone receptor (Homo sapiens) (UniProt P34981); assay: qHTS assay to identify small molecule antagonists of the thyrotropin-releasing hormone receptor (TRHR) signaling pathway (AID 1346877; active means well fitted inhibition curve with a large enough effect in the repeat runs, not every such curve was filed as active; further: series mostly up to about 51 µM)
Thyrotropin-releasing hormone receptor (Homo sapiens), sequence (P34981 whole entry, looked up): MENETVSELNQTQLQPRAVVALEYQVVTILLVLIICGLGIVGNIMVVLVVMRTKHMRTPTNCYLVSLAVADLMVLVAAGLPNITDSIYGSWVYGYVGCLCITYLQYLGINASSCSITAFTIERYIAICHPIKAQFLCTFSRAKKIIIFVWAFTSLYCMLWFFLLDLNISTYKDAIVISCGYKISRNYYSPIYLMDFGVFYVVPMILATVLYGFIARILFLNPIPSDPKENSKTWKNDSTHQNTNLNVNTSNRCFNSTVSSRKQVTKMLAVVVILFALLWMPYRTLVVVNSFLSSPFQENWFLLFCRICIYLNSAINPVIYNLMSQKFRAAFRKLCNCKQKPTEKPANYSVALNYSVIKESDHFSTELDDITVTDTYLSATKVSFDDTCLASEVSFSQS
Outline: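 In this cell-based calcium flux format, HEK293 cells expressing TRHR received test compound for 5 min before the agonist TRH (1 nM final). Dye loading lasted 2 h at 37 °C.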

[18] = qHTS assay to identify small molecule agonists of the estrogen receptor beta (ER-beta) signaling pathway - cell viability counter screen (AID 1259380); further: nearly all actives have a fitted effect of over 30% in size
Outline: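 Viability of ER-beta-UAS-bla HEK293T cells was determined by CellTiter-Glo luminescence following 16 hr treatment with test compounds at 37C.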

[19] = molecular target: Estrogen receptor (Homo sapiens) (UniProt P03372); assay: qHTS assay to identify small molecule agonists of the estrogen receptor alpha (ER-alpha) signaling pathway in the presence of an antagonist (AID 1259383; calls by dose curve; further: top concentration of the series differs between compounds; nearly all actives have a fitted effect of over 15% in size)
Estrogen receptor (Homo sapiens), sequence (P03372 whole entry, looked up): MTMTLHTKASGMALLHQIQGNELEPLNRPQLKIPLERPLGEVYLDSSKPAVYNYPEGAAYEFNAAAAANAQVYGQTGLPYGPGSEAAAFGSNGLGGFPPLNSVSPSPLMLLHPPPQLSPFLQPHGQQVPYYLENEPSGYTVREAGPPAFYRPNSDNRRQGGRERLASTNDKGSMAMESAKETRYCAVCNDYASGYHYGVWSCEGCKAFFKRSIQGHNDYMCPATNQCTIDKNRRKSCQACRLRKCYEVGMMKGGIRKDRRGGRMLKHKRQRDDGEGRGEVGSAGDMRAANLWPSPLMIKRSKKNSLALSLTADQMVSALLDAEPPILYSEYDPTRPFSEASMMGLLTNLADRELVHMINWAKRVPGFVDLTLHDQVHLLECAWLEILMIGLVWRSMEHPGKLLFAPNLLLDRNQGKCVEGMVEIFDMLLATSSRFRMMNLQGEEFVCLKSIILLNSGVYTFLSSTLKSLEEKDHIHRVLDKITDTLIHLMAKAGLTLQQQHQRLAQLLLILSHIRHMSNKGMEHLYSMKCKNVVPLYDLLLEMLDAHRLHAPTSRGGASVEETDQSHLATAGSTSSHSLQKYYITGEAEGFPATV
Outline: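 In VM7Luc4E2 cells, 4,000 per well, compounds at 15 concentrations were co-incubated 22hr at 37C with 10.0nM final ICI-182,780. Luminescence from the stably transfected 4×ERE-luciferase reporter was recorded 30min after ONE-Glo addition.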

Measured: Potency

C=O
inactive: [1] | [2] | [3] | [4] | [5] | [6] | [7] | [8] | [9] | [10] | [11] | [12] | [13] | [14] | [15] | [16] | [17]

Cc1cn([C@@H]2O[C@H](CO)[C@@H](O)[C@@H]2F)c(=O)[nH]c1=O
inactive: [1] | [2] | [3] | [4] | [5] | [18] | [6] | [7] | [9] | [10] | [11] | [12] | [13] | [14] | [15] | [16] | [17]

CC(C)CC(=O)OCc1ccccc1
inactive: [1] | [2] | [3] | [4] | [5] | [18] | [6] | [19] | [10] | [12] | [13] | [14] | [15] | [16] | [17]

CC(C)=CCC[C@](C)(O)[C@@H]1CC=C(C)CC1
inactive: [1] | [2] | [3] | [4] | [5] | [18] | [6] | [7] | [8] | [9] | [10] | [11] | [13] | [14] | [15] | [16]

CC1(C)S[C@@H]2[C@H](NC(=O)C(C(=O)O)c3ccccc3)C(=O)N2[C@H]1C(=O)O (stereo partly specified)
inactive: [1] | [2] | [3] | [4] | [5] | [18] | [6] | [9] | [10] | [11] | [12] | [13] | [14] | [15] | [16]

CCC1(C)NC(=O)NC1=O (stereo unspecified)
inactive: [1] | [2] | [3] | [4] | [5] | [6] | [7] | [8] | [9] | [10] | [11] | [12] | [13] | [14] | [15] | [16]

C=CC(C)(O)CC/C=C(\C)CCC=C(C)C (stereo unspecified)
inactive: [1] | [2] | [3] | [4] | [5] | [18] | [6] | [9] | [10] | [11] | [12] | [13] | [14] | [15] | [16] | [17]

COc1cc2c(cc1N)oc1ccccc12
active: [2] 27.9 µM | [11] 44.2 µM
inactive: [1] | [3] | [4] | [5] | [18] | [6] | [9] | [10] | [12] | [14] | [15] | [16]
